Experimental data published in PubChem BioAssay (NCI).
Compounds without any hit were thinned out: in the full panel of roughly 83,000, 20% have a hit.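 Interpretation: 100, growth as untreated; towards 0, rising growth inhibition; 0, no net growth; 0 to -100, cell death. Compounds scoring below 10 were considered active.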 Unmarked numbers belong to inactive results. Activity calls are given as the source filed them.

The compounds below were run on HL-60(TB) leukemia (assay: NCI-60 one-dose screen, 48 h (100 = growth as untreated, 0 = no growth, -100 = all killed)). Conditions: 10 µM unless noted.

| SMILES | growth |
| --- | --- |
| Nc1c(C(=O)c2ccc(Br)cc2)oc2nc(-c3cnccn3)cc(-c3cccs3)c12 | 100% |
| CC(C)=CCC[C@](C)(O)[C@H]1CC[C@]2(C)[C@@H]1CC[C@@H]1[C@@]3(C)CC[C@H](N)C(C)(C)[C@@H]3CC[C@]12C | -24.1% (active) |
| CCC1=Cc2c(OC)cccc2OC12C=Cc1c(OC)cccc1O2 (stereo not given) | -6.34% (active) |
| O=C(Nc1ccc2c(ccn2Cc2ccccn2)c1)c1ccnnc1 | 145% |
| O=C(CCCCCCN1CC(=O)N2[C@@H](c3cccs3)c3[nH]c4ccccc4c3C[C@H]2C1=O)NO | 100% |
| O=S(=O)(NCCCNc1nccc(-c2[nH]c(-c3ccccc3)nc2-c2ccc(Cl)c(O)c2)n1)c1cccc2ccccc12 | 9.79% (active) |
| O=C(Nc1cccc(Cl)c1)Nc1nc2ccc(-c3cccc4ccccc34)cc2s1 | 66.9% |
| CCOC(=O)C(=O)CC(=O)N1C(=S)NC(=O)C1CC(C)C (stereo not given) | 111% |
| O=c1nc(Nc2ccc([N+](=O)[O-])cc2O)sc2ccccc12 | -13.3% (active) |
| COc1ccc(CCN2C(=O)CSC2=S)cc1OC | 62.4% |
| O=C1c2c(O)cc(O)cc2O[C@@H](c2ccc(O)cc2)[C@@H]1c1c(O)cc(O)c2c(=O)cc(-c3ccc(O)c(O)c3)oc12 | 103% |
| Clc1ccc2c(OCCCN3CCOCC3)c3oc4ccccc4c3nc2c1 | 42.1% |
| O=C(NNc1nc2cc(F)cc(F)c2n2cccc12)c1ncccn1 | -2.92% (active) |
| CNC(=O)c1c(NC(=O)c2ccccc2C(F)(F)F)sc2c1CCC(=O)C2 | -10.5% (active) |
| NS(=O)(=O)c1ccc(Nc2nc(N/N=C/c3ccc4c(c3)OCO4)nc(Nc3ccccc3)n2)cc1 | 31.1% |
| O=C(CCCN1C(=O)/C(=C/c2ccccc2F)SC1=S)N1CCOCC1 | 93.5% |
| O=C(Nc1ccc2c(ccn2Cc2ccccn2)c1)c1cnccn1 | 131% |
| CCCCOc1ccc(S(=O)(=O)N2CCN(c3nc(C)cc(N4CCOCC4)n3)CC2)cc1 | 20.3% |

| SMILES | growth |
| --- | --- |
| Cn1cc(-c2cc(N)n3nc(-c4cn(C)c5ccc(Br)cc45)cc3n2)c2cc(Br)ccc21 | 26.7% |
| CC[C@]12C=CCN3CC[C@]4(C(=C(C(=O)OC)C1)Nc1cc5c(cc14)[C@@H]1[C@H](O5)[C@@H](O)[C@@]4(CC)CC(C(=O)OC)=C5Nc6cc(OC)ccc6[C@@]56CCN1[C@@H]46)[C@@H]32 | 5.09% (active) |
| CN1C(=O)/C(=C/C=C/c2ccco2)SC1=S | 99.6% |
| CN1CCN(c2ccc(Nc3nc(NCCNC(=O)c4ccc(F)cc4)c4sccc4n3)cc2)CC1 | 34.3% |
| Cc1ccc(NC(=O)N[C@@H](Cc2cc(F)cc(F)c2)C(=O)NC2C(=O)N3CCC[C@H]3C(=O)N3CCCC[C@H]3C(=O)N[C@@H](C)C(=O)N3C[C@H](C)C[C@H]3C(=O)O[C@H]2C)c(F)c1 (stereo not given in full) | 13.4% |
| N#Cc1c(-c2ccc(F)cc2)nc2c(C#N)c(Nc3ccccc3)nn2c1N | 104% |
| COc1ccc2[nH]cc(-c3csc4nc(-c5ccccc5)cn34)c2c1 | 13.9% |
| NC(N)=NS(=O)(=O)c1ccc(N=NC2C(=O)NN(c3ccccc3)C2=O)cc1 (stereo not given) | 107% |
| CCCCSc1nnc(-c2ccc(-c3ccc(Cl)cc3)nc2C)o1 | 91.9% |
| C#C[C@]1(O)CC[C@H]2[C@@H]3CC=C4c5sc(Nc6ccc(Cl)cn6)nc5CC[C@]4(C)[C@H]3CC[C@@]21C | 6.4% (active) |
| N[C@@H](Cc1cn(-c2c3ccccc3nc3ccccc23)nn1)C(=O)O | 95.5% |
| O=S(=O)(NC1CC2CCC1C2)c1ccc2c(c1)C(=NO)c1cc(S(=O)(=O)NC3CC4CCC3C4)ccc1-2 (stereo not given) | -29.7% (active) |
| CCCCN1C(=O)/C(=c2\sc3n(c2=O)C2C(NN=3)N(CC)C(=O)N2CC)c2cccc(C)c21 (stereo not given) | 2.95% (active) |
| COc1ccc(C(=O)c2c(N)c(C#N)cn2-c2cccc(OC)c2)cc1 | 3.83% (active) |
| CCc1cccc2c3c(sc12)C(c1ccc(F)cc1)C(C#N)=C(/N=C/c1ccc(Cl)cc1)O3 (stereo not given) | 7.08% (active) |
| CCOC(=O)c1sc(N)c(C(=O)OCC)c1C | 38.5% |
| COc1ccc(/C=C/C(=O)c2nnn(-c3ccc(C(=O)O)cc3)c2C)cc1OC | 83.2% |
